KCNQ2 pot: enhances the rat KCNQ2 potassium channel. O88943. CHO-K1 KCNQ2, FluxOR thallium flux fluorescence; stronger effect = higher value. B-score at 10 µM. actives 0.54% (n = 310,000);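 active means fluorescence ratio B-score at least 3 SD of library B-scores, with initial fluorescence B-score within 3 of them, cut at about 5.3 in these data; same plate scores as AID 2156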;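 further: B-score of peak minus minimum over baseline fluorescence ratio after K+ and Tl+ stimulus; positive B-score means potentiation of KCNQ2 with more thallium influx and brighter signal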
KCNQ2 block: inhibitors of rat KCNQ2 potassium channel | O88943 | CHO-K1 KCNQ2, FluxOR thallium flux, 20 min; stronger effect = lower value | B-score at 10 µM | actives 1.1% (n = 310,000) | AID 2156;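 active means fluorescence ratio B-score at most minus 3 library SDs, with starting brightness B-score within 2 library SDs, cut at about -5.5 in these data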
Kir21 conf inh: confirmation of mouse Kir2.1 potassium channel inhibitors; shares compounds with KCNQ2 pot; Kir2.1-expressing cells, FluxOR thallium flux fluorescence; stronger effect = lower value; Tl flux remaining, % of negative control (stronger effect = lower value), % at 10 µM; actives 41% (n = 2,300); AID 2032;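 active means Primary-screen hit whose thallium flux fell at least 3 control SD below untreated wells in both duplicates, with normal baseline fluorescence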
HEK293 ctr: parental HEK293 activity in Kir2.1 inhibitor counter-screen; FluxOR signal as % of negative control (100 = no effect), % at 10 µM; shares compounds with KCNQ2 pot; actives 19% (n = 2,300); parental HEK293 cells, FluxOR thallium flux fluorescence; 0% = unstimulated blank wells;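 active means dye signal at least 3 control SD above or below untreated wells in both duplicates, raw fluorescence within 3, either direction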;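 further: percent is based on the flux ratio of peak minus minimum fluorescence over baseline F0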
CHO-K1 ctr: alters thallium flux in parental CHO-K1 cells, KCNQ2 counter-screen; shares compounds with KCNQ2 pot; FluxOR thallium flux fluorescence; zero = vehicle mean+3SD, 100% = vehicle-minus-blank window; activity increase over 3SD of controls, % at 10 µM; actives 43% (n = 1,200); AID 2282;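 active means signal rise of at least 3 SD above the untreated control mean, in both duplicate wells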;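 further: counter screen of KCNQ2 potentiator hits so any rise reflects channel-independent effects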
KCNQ1 pot spec: human KCNQ1 counter-target activity of KCNQ2 potentiators; activation over 3SD threshold, % at 10 µM; shares compounds with KCNQ2 pot; CHO KCNQ1 stable, FluxOR thallium flux fluorescence; beyond 3SD, as % of vehicle-control signal; AID 2283; actives 28% (n = 1,200);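 active means fluorescence ratio rise of at least 3 SD of vehicle wells above their mean, in both replicate wells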
Target sequence (P51787 whole entry, looked up): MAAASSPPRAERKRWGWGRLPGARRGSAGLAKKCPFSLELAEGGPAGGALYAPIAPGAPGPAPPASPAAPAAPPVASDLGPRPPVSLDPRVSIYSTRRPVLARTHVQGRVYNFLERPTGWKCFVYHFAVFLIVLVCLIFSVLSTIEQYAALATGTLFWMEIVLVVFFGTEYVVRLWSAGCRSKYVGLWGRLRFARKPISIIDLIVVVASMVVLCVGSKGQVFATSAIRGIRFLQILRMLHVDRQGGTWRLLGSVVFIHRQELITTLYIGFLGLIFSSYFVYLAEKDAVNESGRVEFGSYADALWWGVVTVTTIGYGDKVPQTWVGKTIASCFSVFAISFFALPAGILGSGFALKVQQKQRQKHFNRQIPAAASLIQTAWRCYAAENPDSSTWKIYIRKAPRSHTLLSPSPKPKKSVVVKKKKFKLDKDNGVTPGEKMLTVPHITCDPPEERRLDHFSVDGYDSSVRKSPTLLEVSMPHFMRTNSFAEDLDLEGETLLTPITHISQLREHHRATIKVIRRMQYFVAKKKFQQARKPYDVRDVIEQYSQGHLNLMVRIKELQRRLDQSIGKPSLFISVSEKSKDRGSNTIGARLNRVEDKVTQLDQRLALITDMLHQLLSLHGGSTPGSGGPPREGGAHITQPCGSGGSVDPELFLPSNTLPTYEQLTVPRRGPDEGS
KCNQ2 pot conf: rat KCNQ2 channel potentiator confirmation; potentiation, less the hit threshold, % at 10 µM; actives 68% (n = 1,200); CHO-KCNQ2 cells, FluxOR thallium flux fluorescence; shares compounds with KCNQ2 pot;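 active means fluorescence ratio rising 3 SD or more over the vehicle control mean in both replicates, plus primary screen hit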;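 further: peak minus minimum thallium fluorescence divided by baseline after K/Tl stimulus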
Kir2-1 sel: selectivity of KCNQ2 potentiators: effect on mouse Kir2.1. shares compounds with KCNQ2 pot. HEK293 Kir2.1, FluxOR thallium flux fluorescence. activity over 3SD threshold, % at 10 µM. actives 2% (n = 1,200);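 active means fluorescence ratio rise of at least 3 SD above the vehicle-control mean, seen in both replicates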
KCNQ2 W236L pot: rat KCNQ2 W236L mutant potentiation by KCNQ2 potentiators | shares compounds with KCNQ2 pot | CHO KCNQ2-W236L, automated patch clamp current | current increase over 3SD of negative controls (%), stronger effect = higher value, % at 25 µM | actives 10% (n = 940);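 active means current increase at least 3 SD of the untreated controls above them in both duplicate recordings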
Large screens that a line does not name were inactive (follow-up assays come after a bar, where shown). Hits are enriched below; roughly 1.6% of the tested compounds scored in any of these assays.

COc1ccc(/C=C(/NC(=O)c2ccccc2)C(=O)NCc2ccco2)cc1	none
CC1CCc2sc(C(=O)NN=C3CCC(c4ccccc4)CC3)cc2C1 (centres undefined)	none
CC(=O)Nc1cccc(C(=O)OC(C)C(=O)NC(=O)NC2CCCCC2)c1 (centres undefined)	none (no result: KCNQ2 pot)
O=C1CCc2cc(S(=O)(=O)NCc3ccc(F)cc3)cc3c2N1CCC3	none
CCn1c(=O)c(C(=O)NCc2ccccc2OC)c(O)c2ccccc21	none (no result: KCNQ2 pot)
CCCOC(=O)C[N+](C)(C)CCOC1CC2CCC1(C)C2(C)C (centres undefined)	none (no result: KCNQ2 pot)
O=c1cc(-c2ccccc2)cc(-c2ccccc2)n1O	KCNQ2 pot 6.6 | Kir21 conf inh inactive | HEK293 ctr 334% | CHO-K1 ctr inactive | KCNQ1 pot spec 97 | KCNQ2 pot conf 14 | Kir2-1 sel inactive | KCNQ2 W236L pot inactive
O=c1c2c3c(sc2nc(NCCOCCO)n1Cc1ccco1)CCCCC3	KCNQ2 pot 5.6 | Kir21 conf inh inactive | HEK293 ctr inactive | CHO-K1 ctr inactive | KCNQ1 pot spec 38 | KCNQ2 pot conf inactive | Kir2-1 sel inactive | KCNQ2 W236L pot 6.1%
COc1ccc(/C=C2\CCC/C(=C\C=N\N(C)C)C2=O)cc1	none (no result: KCNQ2 pot)
OC(COc1ccc(Cl)cc1Cl)CN1CCc2ccccc2C1 (centres undefined)	none (no result: KCNQ2 pot) | Kir21 conf inh 39.5% | HEK293 ctr inactive
CCCCCCCn1c(NC(=O)CC)nc2ccccc21	KCNQ2 pot 10.4 | Kir21 conf inh inactive | HEK293 ctr inactive | CHO-K1 ctr inactive | KCNQ1 pot spec inactive | KCNQ2 pot conf 61.0 | Kir2-1 sel inactive | KCNQ2 W236L pot inactive
Oc1c(Br)cc(Cl)cc1C=Nc1ccc(N2CCOCC2)cc1	KCNQ2 pot 11 | Kir21 conf inh inactive | HEK293 ctr inactive | CHO-K1 ctr inactive | KCNQ1 pot spec 0.5 | KCNQ2 pot conf 7.7 | Kir2-1 sel inactive | KCNQ2 W236L pot inactive
CCc1nnc2c(NCCc3ccc(OC)c(OC)c3)nc3ccccc3n12	KCNQ2 pot 11 | Kir21 conf inh inactive | HEK293 ctr inactive | CHO-K1 ctr 9.6 | KCNQ1 pot spec inactive | KCNQ2 pot conf inactive | Kir2-1 sel inactive
S=C(NCc1ccccc1)Nc1ccc(Cl)cc1	none
CC(OC(=O)c1nn(C(C)C)c(=O)c2ccccc12)C(=O)Nc1ncc(Cl)cc1Cl (centres undefined)	none (no result: KCNQ2 pot)
CCN(CC(=O)Nc1ccc(OC)cc1)C(=O)c1oc2c(Cl)cccc2c1C	none
CCN(Cc1ccccc1)S(=O)(=O)c1ccc2c(c1)NC(=O)CS2	none | Kir21 conf inh 73.0% | HEK293 ctr inactive
Oc1ccc(Cl)cc1Nc1nc(NCC2CCCO2)c2ccccc2n1 (centres undefined)	none
O=C(CSc1nnc(SCc2ccc(Cl)cc2)s1)N/N=C/c1ccc(Cl)cc1Cl	none (no result: KCNQ2 pot)
Cn1cc(SCC(=O)NCc2ccc3c(c2)OCO3)c2ccccc21	none (no result: KCNQ2 pot)
COc1ccc(-c2nnn(CC(=O)N(Cc3ccccc3Cl)C(C(=O)NCC3CCCO3)c3ccco3)n2)cc1OC (centres undefined)	none (no result: KCNQ2 pot)
CCOc1cc(NC(=S)NCCCN2CCOCC2)c(OCC)cc1NC(=O)c1ccc(C)cc1	none (no result: KCNQ2 pot)
CC(=O)Nc1cccc(OCC(=O)Nc2ccccc2)c1	none
O=C(c1cc(-c2ccc(Cl)cc2)nc2ccccc12)N1CCOCC1	none (no result: KCNQ2 pot)
Cc1cc2cccc(C)c2nc1SCC(=O)NC1CCCCC1	KCNQ2 pot 13 | Kir21 conf inh inactive | HEK293 ctr inactive | CHO-K1 ctr inactive | KCNQ1 pot spec inactive | KCNQ2 pot conf 0.3 | Kir2-1 sel inactive | KCNQ2 W236L pot inactive
COC(=O)c1c(C(=O)OC)c(-c2cccc(F)c2)n2c1CS(=O)C2 (centres undefined)	none
O=C1OC[C@H](Cc2ccc3c(c2)OCO3)/C1=C\c1ccc2c(c1)OCO2	none (no result: KCNQ2 pot)
COc1ccc(C(=O)NCCCN(C)CCCNC(=O)c2ccc(OC)cc2)cc1	none

Screens as filed in PubChem BioAssay.
